Values without a mark were called inactive. Records with an inconclusive call do not appear. Where a call stands in place of a potency, no number is given. Active and inactive are the calls of the source. Unless noted, calls come from the whole dose curve.
What was measured:
[1] = Nuclear factor erythroid 2-related factor 2/antioxidant responsive element (Nrf2/ARE) small molecule agonists: qHTS cell viability counter screen in human keratinocytes (AID 1919968; active = well fitted curve in the direction sought with a large enough effect in the repeat runs; an effect the other way counts as inactive or inconclusive; note: nearly all actives have a fitted effect of over 55% in size)
Method in brief: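 CellTiter-Fluor fluorescence, read 1 h after reagent, gave viability in the same wells as the ARE-luciferase assay. KeratinoSens cells (1,500/well) had 23 h compound exposure at 37 C/5% CO2 following 5 h plating.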

[2] = Nuclear factor erythroid 2-related factor 2/antioxidant responsive element (Nrf2/ARE) small molecule agonists: luciferase reporter gene qHTS assay in human keratinocytes (AID 1919969); note: nearly all actives have a fitted effect of over 35% in size; note: potency is the fitted concentration of half-maximal effect
[3] = target: Gonadotropin-releasing hormone receptor (Homo sapiens) (UniProt P30968); assay: Human gonadotropin-releasing hormone receptor (GnRHR) small molecule agonists, calcium flux assay in GnRHR-HEK293 cells (AID 1920063); note: nearly all actives have a fitted effect of over 35% in size
Gonadotropin-releasing hormone receptor (Homo sapiens), sequence (P30968 whole entry, looked up): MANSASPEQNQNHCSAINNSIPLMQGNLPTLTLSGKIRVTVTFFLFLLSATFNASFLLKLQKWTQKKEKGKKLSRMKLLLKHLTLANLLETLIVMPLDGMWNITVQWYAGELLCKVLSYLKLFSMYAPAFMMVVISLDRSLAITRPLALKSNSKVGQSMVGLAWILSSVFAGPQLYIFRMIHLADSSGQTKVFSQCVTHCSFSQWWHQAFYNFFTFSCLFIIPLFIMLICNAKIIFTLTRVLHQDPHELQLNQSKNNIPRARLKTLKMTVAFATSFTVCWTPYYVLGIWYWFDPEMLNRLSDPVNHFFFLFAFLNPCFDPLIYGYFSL
Method in brief: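 Agonist mode: compounds at 15 concentrations, in triplicate, went onto calcium dye-loaded GnRHR-HEK293 cells. Intracellular calcium was then followed as 480/540 nm fluorescence at 1 s intervals over 3 min.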

[4] = target: KiSS-1 receptor (Homo sapiens) (UniProt Q969F8); assay: Human kisspeptin (KISS1R) small molecule agonists, calcium flux assay in KISS1R-HEK293 cells (AID 1920064; active = well fitted curve in the direction sought with a large enough effect in the repeat runs; an effect the other way counts as inactive or inconclusive)
KiSS-1 receptor (Homo sapiens), sequence (Q969F8 whole entry, looked up): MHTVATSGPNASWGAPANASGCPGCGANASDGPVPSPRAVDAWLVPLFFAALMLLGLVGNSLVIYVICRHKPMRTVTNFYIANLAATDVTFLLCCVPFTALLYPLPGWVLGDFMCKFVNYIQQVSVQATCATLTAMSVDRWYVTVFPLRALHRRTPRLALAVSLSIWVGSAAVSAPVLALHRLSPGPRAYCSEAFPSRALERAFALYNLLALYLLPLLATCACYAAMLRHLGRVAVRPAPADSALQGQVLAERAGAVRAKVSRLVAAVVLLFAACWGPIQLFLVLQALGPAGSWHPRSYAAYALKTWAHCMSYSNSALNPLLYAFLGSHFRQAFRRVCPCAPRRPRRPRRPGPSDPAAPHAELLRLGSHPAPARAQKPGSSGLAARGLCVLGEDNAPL
Method in brief: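 Agonist mode: intracellular calcium rise tracked at 1 s intervals over 3 min (480/540 nm) immediately after compound addition to dye-loaded KISS1R-HEK293 stable cells. Each compound tested at 15 concentrations in triplicate.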

[5] = G protein-coupled receptor (GPCR) small molecule agonists, calcium flux assay: HEK293 wild type cell line counter screen (AID 1920065)
Method in brief: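 Calcium flux counter screen: compound added in agonist mode at 15 concentrations in triplicate to dye-loaded parental HEK293 cells. Fluorescence (480/540) read kinetically for 3 min; ATP served as positive control.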

[6] = p53 small molecule agonists, cell-based qHTS assay with human liver microsomes (AID 1963577);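 note: p53 response element beta-lactamase reporter cells with liver microsomes plus NADPH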
Method in brief: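 16 h, 37 C exposure of p53RE-bla cells to compounds with human liver microsomes and NADPH (0.5 mg/mL final each); detection via LiveBLAzer mixture, 2 h dark at room temperature.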

[7] = p53 small molecule agonists, cell-based qHTS assay with rat liver microsomes (AID 1963578)
Method in brief: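 With rat liver microsomes and NADPH present (0.5 mg/mL final each), p53RE-bla cells are treated with compound for 16 h at 37 C. LiveBLAzer detection mixture is then applied for 2 h at room temperature in the dark.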

[8] = p53 small molecule agonists, cell-based qHTS assay with human liver microsomes: qHTS cell viability counter screen (AID 1963579); note: nearly all actives have a fitted effect of over 45% in size
Method in brief: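 In this multiplexed counter screen, the reporter plates were subsequently treated with CellTiter-Glo so that cell viability, reflected by luminescence, could be recorded for p53RE-bla cells dosed 16 h with compounds under microsomal activation (HLM and NADPH).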

[9] = p53 small molecule agonists, cell-based qHTS assay with rat liver microsomes: qHTS cell viability counter screen (AID 1963580); note: nearly all actives have a fitted effect of over 45% in size
Method in brief: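 Counter screen for cytotoxicity under metabolic activation: rat liver microsomes and NADPH, 0.5 mg/mL final each, added with compounds to p53RE-bla HCT-116 cells; 16 h at 37 C, then ATP luminescence read.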

[10] = p53 small molecule agonists, cell-based qHTS assay: qHTS cell viability counter screen (AID 1963581); note: nearly all actives have a fitted effect of over 45% in size
Method in brief: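 Counter screen read by CellTiter-Glo luminescence (ATP content, 30 min at room temperature), run in the same wells as the beta-lactamase reporter read. HCT-116 p53RE-bla cells saw compounds for 16 h at 37 C.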

[11] = target: 5-hydroxytryptamine receptor 2A (Homo sapiens) (UniProt P28223); assay: 5-hydroxytryptamine receptor 2A (HTR2A) small molecule antagonists, cell-based qHTS assay (AID 1963586); note: nearly all actives have a fitted effect of over 45% in size
5-hydroxytryptamine receptor 2A (Homo sapiens), sequence (P28223 whole entry, looked up): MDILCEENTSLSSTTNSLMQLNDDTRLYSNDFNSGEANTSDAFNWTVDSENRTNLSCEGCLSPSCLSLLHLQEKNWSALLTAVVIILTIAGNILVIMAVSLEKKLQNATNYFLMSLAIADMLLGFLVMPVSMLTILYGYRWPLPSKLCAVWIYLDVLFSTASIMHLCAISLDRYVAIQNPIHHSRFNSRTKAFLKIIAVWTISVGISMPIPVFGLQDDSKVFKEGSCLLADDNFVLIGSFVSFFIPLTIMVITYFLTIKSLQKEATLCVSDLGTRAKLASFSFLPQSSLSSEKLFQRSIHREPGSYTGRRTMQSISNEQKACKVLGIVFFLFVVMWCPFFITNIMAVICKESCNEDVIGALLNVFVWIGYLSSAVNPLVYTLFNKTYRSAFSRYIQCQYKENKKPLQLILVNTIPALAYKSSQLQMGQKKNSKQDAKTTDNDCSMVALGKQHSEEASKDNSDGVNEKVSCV
Method in brief: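 CHO cells stably expressing human HTR2A were plated for 18 h at 37 C, then loaded with calcium dye for 1 h. Compounds were preincubated 5 min at room temperature before DOI (4 nM solution) was added. Kinetic fluorescence was read for 3 min.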

[12] = target: 5-hydroxytryptamine receptor 2A (Homo sapiens) (UniProt P28223); assay: 5-hydroxytryptamine receptor 2A (HTR2A) small molecule agonists, cell-based qHTS assay (AID 1963587); note: nearly all actives have a fitted effect of over 30% in size
Method in brief: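 HTR2A-CHO cells, plated 18 h at 37 C/5% CO2, dye-loaded 1 h at 37 C; compounds in DMSO added by pin tool (agonist mode). Intracellular calcium flux read as kinetic fluorescence on FDSS over 2 min at 1 s intervals.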

[13] = target: Muscarinic acetylcholine receptor M1 (Homo sapiens) (UniProt P11229); assay: Cholinergic receptor muscarinic 1 (CHRM1) small molecule antagonists, cell-based qHTS assay (AID 1963588); note: nearly all actives have a fitted effect of over 40% in size
Muscarinic acetylcholine receptor M1 (Homo sapiens), sequence (P11229 whole entry, looked up): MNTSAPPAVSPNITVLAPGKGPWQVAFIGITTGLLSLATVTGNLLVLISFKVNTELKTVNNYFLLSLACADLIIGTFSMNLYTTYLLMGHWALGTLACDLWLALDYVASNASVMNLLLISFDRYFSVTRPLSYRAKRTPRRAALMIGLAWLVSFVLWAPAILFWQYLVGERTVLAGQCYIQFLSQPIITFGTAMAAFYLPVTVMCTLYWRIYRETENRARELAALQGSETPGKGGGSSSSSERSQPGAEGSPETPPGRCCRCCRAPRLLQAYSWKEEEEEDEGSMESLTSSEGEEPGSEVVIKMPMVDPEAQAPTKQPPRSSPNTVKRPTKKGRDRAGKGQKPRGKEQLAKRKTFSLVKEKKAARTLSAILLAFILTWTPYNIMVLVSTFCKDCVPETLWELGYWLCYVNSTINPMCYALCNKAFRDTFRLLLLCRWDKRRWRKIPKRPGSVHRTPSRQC
Method in brief: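 Compounds were tested at 15 concentrations in three independent runs. Dye-loaded CHRM1-CHO cells were exposed 5 min at room temperature before stimulation by acetylcholine added at 50nM. Intracellular calcium was read kinetically on FDSS for 3 min.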

[14] = target: Muscarinic acetylcholine receptor M1 (Homo sapiens) (UniProt P11229); assay: Cholinergic receptor muscarinic 1 (CHRM1) small molecule agonists, cell-based qHTS assay (AID 1963589); note: nearly all actives have a fitted effect of over 35% in size
Method in brief: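 Agonist-mode calcium-flux screen: compounds at 15 concentrations, three independent runs, were pin-transferred onto dye-loaded human CHRM1-CHO cells. Fluorescence was then recorded kinetically every second over minutes.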

[15] = cAMP Responsive Elements (CRE) small molecule agonists, cell-based qHTS assay (AID 1963590)
Method in brief: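 Agonist mode: compound added to CRE-bla HEK 293T cells (2,000/well, 18 h after plating) for 3 h at 37 C/5% CO2. Reporter activity detected via FRET beta-lactamase substrate, 2 h room-temperature loading.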

[16] = cAMP Responsive Elements (CRE) small molecule antagonists, cell-based qHTS assay (AID 1963591; active = well fitted inhibition curve with a large enough effect in the signal ratio in the repeat runs, not every such curve was filed as active; the % refers to the signal ratio)
Method in brief: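 Antagonist mode: compounds are added alongside the adenylyl cyclase activator NKH477 (0.25 uM final) to CRE-bla HEK293T cells for 3 h. LiveBLAzer FRET substrate, 2 h at room temperature, reports bla expression.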

[17] = target: Beta-2 adrenergic receptor (Homo sapiens) (UniProt P07550); assay: Adrenergic beta2 receptor (ADRB2) small molecule antagonists, cell-based qHTS assay (AID 1963592); note: nearly all actives have a fitted effect of over 50% in size; note: potency is the fitted concentration of half-maximal effect; for activity change, negative = inhibition: series mostly up to about 92 µM
Beta-2 adrenergic receptor (Homo sapiens), sequence (P07550 whole entry, looked up): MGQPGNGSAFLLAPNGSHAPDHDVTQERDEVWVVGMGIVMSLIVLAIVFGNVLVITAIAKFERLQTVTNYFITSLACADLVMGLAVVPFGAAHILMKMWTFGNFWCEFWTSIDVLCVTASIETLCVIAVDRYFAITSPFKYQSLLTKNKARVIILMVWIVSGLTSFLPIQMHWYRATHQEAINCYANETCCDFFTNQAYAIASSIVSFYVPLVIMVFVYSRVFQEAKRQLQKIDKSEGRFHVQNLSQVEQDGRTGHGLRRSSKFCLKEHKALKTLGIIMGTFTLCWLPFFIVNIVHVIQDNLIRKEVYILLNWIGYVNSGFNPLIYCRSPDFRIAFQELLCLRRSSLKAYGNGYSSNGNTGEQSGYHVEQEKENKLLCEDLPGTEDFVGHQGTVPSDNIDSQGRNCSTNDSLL
Method in brief: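 Assay format: CHO-ADRB2 cells, 18-20hr seeding at 37C/5% CO2, then compound plus 1nM isoproterenol agonist mix for 0.5hr RT. Homogeneous time-resolved fluorescence cAMP detection after 1hr, expressed as 665/615 nm ratio.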

[18] = target: D(2) dopamine receptor (Homo sapiens) (UniProt P14416); assay: Dopamine D2 receptor (DRD2) small molecule antagonists, cell-based qHTS assay (AID 1963595; active = well fitted inhibition curve with a large enough effect in the signal ratio in the repeat runs, with a control signal flat; the % refers to the signal ratio)
D(2) dopamine receptor (Homo sapiens), sequence (P14416 whole entry, looked up): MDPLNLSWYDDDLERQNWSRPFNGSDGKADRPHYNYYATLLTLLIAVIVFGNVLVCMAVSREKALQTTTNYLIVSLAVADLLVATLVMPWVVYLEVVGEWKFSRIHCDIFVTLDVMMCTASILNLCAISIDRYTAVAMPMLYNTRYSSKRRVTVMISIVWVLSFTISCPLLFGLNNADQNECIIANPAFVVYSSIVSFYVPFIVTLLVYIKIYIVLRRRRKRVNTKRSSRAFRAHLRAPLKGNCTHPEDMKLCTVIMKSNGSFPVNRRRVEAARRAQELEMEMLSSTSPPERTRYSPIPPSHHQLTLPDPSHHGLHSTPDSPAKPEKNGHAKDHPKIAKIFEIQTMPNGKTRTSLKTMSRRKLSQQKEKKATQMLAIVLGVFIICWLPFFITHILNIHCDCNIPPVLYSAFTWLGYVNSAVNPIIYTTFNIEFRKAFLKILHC
Method in brief: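 DRD2-HEK293; 0.1 mM Ro20-1724; cpd 10 min RT; NKH477 200 nM + quinpirole 12 nM, 30 min RT; HTRF cAMP (cAMP-d2/anti-cAMP cryptate), 665/620 nm ratio after 1 h.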

[19] = target: D(2) dopamine receptor (Homo sapiens) (UniProt P14416); assay: Dopamine D2 receptor (DRD2) small molecule agonists, cell-based qHTS assay (AID 1963594); note: nearly all actives have a fitted effect of over 35% in size
Method in brief: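 HEK293 cells stably expressing DRD2 were cultured 24 h at 37 C, then given Ro20-1724 (0.1 mM final) and compounds for 10 min at room temperature. NKH477 (200nM) was then added for 30 min. cAMP was read by HTRF.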

CC1=CCC2C(C1)C2(C)C (centres undefined)
Potency [1]: inactive | Potency [2]: inactive | Potency [3]: inactive | outcome [4]: inactive | outcome [5]: inactive | Potency [6]: inactive | Potency [7]: inactive | Potency [8]: inactive | Potency [9]: inactive | Potency [10]: inactive | Potency [11]: inactive | Potency [12]: inactive | Potency [13]: inactive | Potency [14]: inactive | Potency [15]: inactive | Potency [16]: inactive | Potency [17]: 27.3 µM (active) | Potency [18]: inactive

CCOC(=N)CC(=O)OCC
Potency [1]: inactive | Potency [2]: inactive | Potency [3]: inactive | outcome [4]: inactive | outcome [5]: inactive | Potency [6]: inactive | Potency [7]: inactive | Potency [8]: inactive | Potency [9]: inactive | Potency [10]: inactive | Potency [11]: inactive | Potency [12]: inactive | Potency [13]: inactive | Potency [14]: inactive | Potency [15]: inactive | Potency [16]: inactive | Potency [17]: inactive | Potency [19]: inactive | Potency [18]: inactive

BrC/C=C/CBr
activity change, negative = cytotoxicity [1]: -3.14% [at 19 µM] | activity, positive = activation [2]: -2.5% [at 19 µM] | activity change [3]: 0.305% [at 11.8 µM, hits give high values] | activation [4]: -0.639% [at 15.8 µM] | activation [5]: 0.681% [at 11.8 µM] | activation [6]: -4.84% [at 13.5 µM] | activation [7]: -1.81% [at 13.6 µM] | activity change, negative = cytotoxicity [8]: -4.11% [at 13.5 µM] | activity change, negative = cytotoxicity [9]: -2.57% [at 13.5 µM] | activity change, negative = cytotoxicity [10]: -2.07% [at 13.5 µM] | activity, negative = inhibition [11]: -12.9% [at 12.7 µM] | activation [12]: -0.944% [at 15.9 µM] | activity, negative = inhibition [13]: -3.79% [at 12.6 µM] | activation [14]: 1.37% [at 15.8 µM] | activation [15]: -0.306% [at 19 µM] | activity change, negative = inhibition [16]: -2.76% [at 18.9 µM] | activity change, negative = inhibition [17]: -26% [at 19 µM] | activation [19]: -0.205% [at 19 µM] | activity change, negative = inhibition [18]: 7.87% [at 18.9 µM]

C=CC/C=C/C
Potency [1]: inactive | Potency [2]: inactive | Potency [3]: inactive | outcome [4]: inactive | outcome [5]: inactive | Potency [6]: inactive | Potency [7]: inactive | Potency [8]: inactive | Potency [9]: inactive | Potency [10]: inactive | Potency [11]: inactive | Potency [12]: inactive | Potency [13]: inactive | Potency [14]: inactive | Potency [15]: inactive | Potency [16]: inactive | Potency [17]: inactive | Potency [19]: inactive | Potency [18]: inactive

CO[Si](CCCNc1ccccc1)(OC)OC
Potency [1]: inactive | Potency [2]: inactive | Potency [3]: inactive | outcome [4]: inactive | outcome [5]: inactive | Potency [6]: inactive | Potency [7]: inactive | Potency [8]: inactive | Potency [9]: inactive | Potency [10]: inactive | Potency [11]: inactive | Potency [12]: inactive | Potency [13]: inactive | Potency [14]: inactive | Potency [15]: inactive | Potency [17]: inactive | Potency [19]: inactive | Potency [18]: inactive

CC(C)=CCC/C(C)=C/CC/C(C)=C/CCC(=O)OC/C=C(\C)CCC=C(C)C
Potency [1]: inactive | Potency [2]: inactive | Potency [3]: inactive | outcome [4]: inactive | outcome [5]: inactive | Potency [6]: inactive | Potency [7]: inactive | Potency [8]: inactive | Potency [9]: inactive | Potency [10]: inactive | Potency [11]: inactive | Potency [12]: inactive | Potency [13]: inactive | Potency [14]: inactive | Potency [15]: inactive | Potency [16]: inactive | Potency [17]: inactive | Potency [18]: inactive

CCOC(=O)/C=C/C(=O)O
Potency [1]: inactive | Potency [2]: 61.1 µM (active) | Potency [3]: inactive | outcome [4]: inactive | outcome [5]: inactive | Potency [6]: inactive | Potency [7]: inactive | Potency [8]: inactive | Potency [9]: inactive | Potency [10]: inactive | Potency [11]: inactive | Potency [12]: inactive | Potency [13]: inactive | Potency [14]: inactive | Potency [15]: inactive | Potency [16]: inactive | Potency [17]: inactive | Potency [19]: inactive | Potency [18]: inactive

C=COCC(C)C
Potency [1]: inactive | Potency [2]: inactive | Potency [3]: inactive | outcome [4]: inactive | outcome [5]: inactive | Potency [6]: inactive | Potency [7]: inactive | Potency [8]: inactive | Potency [9]: inactive | Potency [10]: inactive | Potency [11]: inactive | Potency [12]: inactive | Potency [13]: inactive | Potency [14]: inactive | Potency [15]: inactive | Potency [16]: inactive | Potency [17]: inactive | Potency [19]: inactive | Potency [18]: inactive

Source: PubChem BioAssay (Tox21)
